Test results taken from PMC12350791.

What follows are substances tested against HNRNPU (UniProt Q00839) (assay: cross-linking mass spectrometry). Settings: DSBSO, in cells or nuclear extract, not told apart.
Chain of HNRNPU (Q00839 whole entry): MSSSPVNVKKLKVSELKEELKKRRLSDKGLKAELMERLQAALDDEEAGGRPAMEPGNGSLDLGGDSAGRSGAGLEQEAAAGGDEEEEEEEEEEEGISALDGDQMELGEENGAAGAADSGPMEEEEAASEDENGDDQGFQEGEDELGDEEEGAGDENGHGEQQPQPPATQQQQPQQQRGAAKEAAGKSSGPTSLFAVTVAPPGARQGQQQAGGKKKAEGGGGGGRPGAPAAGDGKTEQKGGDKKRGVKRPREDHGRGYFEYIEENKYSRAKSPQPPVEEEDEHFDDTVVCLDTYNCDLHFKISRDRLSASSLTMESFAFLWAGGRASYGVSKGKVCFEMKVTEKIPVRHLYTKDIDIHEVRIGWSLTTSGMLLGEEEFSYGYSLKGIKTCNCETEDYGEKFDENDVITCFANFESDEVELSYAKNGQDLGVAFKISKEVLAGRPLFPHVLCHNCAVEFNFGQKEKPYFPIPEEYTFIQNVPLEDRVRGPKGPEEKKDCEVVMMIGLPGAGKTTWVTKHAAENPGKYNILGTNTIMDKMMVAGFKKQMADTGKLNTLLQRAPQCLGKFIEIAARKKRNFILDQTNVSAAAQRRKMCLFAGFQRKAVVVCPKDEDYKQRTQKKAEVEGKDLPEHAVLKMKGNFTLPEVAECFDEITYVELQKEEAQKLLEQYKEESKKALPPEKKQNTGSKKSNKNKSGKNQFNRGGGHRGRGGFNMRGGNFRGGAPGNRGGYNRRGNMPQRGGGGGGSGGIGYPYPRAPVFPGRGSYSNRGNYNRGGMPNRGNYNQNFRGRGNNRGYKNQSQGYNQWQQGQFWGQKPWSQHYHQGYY

Chain of HNRNPR, O43390 (O43390 whole entry): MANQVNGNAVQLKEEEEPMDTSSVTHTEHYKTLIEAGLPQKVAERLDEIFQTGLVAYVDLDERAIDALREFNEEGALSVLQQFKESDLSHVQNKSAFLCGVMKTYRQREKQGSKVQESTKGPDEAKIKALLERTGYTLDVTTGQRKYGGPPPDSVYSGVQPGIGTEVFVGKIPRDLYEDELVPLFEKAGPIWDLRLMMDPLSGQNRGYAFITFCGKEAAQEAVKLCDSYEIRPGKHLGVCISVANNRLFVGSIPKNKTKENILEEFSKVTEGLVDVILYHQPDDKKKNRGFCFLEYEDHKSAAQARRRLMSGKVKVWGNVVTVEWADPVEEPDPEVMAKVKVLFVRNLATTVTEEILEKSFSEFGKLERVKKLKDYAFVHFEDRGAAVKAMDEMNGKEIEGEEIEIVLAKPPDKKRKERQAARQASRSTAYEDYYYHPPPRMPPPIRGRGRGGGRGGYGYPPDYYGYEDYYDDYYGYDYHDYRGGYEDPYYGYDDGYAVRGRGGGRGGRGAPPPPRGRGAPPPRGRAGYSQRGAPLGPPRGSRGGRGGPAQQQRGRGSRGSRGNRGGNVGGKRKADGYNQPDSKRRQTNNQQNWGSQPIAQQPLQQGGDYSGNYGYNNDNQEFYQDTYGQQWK
Chain of HNRNPDL, O14979 (O14979 whole entry): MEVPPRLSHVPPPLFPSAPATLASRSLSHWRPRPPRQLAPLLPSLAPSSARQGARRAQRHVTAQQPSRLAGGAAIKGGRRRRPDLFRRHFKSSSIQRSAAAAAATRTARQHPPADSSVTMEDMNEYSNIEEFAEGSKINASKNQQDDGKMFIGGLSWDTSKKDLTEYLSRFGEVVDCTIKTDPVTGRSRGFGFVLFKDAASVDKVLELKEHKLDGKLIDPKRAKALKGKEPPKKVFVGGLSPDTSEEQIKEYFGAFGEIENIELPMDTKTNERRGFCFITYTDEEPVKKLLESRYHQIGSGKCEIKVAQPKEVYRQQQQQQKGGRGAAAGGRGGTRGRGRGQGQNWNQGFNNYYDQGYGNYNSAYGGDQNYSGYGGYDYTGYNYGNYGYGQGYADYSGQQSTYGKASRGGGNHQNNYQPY
Chain of GART, P22102 (P22102 whole entry): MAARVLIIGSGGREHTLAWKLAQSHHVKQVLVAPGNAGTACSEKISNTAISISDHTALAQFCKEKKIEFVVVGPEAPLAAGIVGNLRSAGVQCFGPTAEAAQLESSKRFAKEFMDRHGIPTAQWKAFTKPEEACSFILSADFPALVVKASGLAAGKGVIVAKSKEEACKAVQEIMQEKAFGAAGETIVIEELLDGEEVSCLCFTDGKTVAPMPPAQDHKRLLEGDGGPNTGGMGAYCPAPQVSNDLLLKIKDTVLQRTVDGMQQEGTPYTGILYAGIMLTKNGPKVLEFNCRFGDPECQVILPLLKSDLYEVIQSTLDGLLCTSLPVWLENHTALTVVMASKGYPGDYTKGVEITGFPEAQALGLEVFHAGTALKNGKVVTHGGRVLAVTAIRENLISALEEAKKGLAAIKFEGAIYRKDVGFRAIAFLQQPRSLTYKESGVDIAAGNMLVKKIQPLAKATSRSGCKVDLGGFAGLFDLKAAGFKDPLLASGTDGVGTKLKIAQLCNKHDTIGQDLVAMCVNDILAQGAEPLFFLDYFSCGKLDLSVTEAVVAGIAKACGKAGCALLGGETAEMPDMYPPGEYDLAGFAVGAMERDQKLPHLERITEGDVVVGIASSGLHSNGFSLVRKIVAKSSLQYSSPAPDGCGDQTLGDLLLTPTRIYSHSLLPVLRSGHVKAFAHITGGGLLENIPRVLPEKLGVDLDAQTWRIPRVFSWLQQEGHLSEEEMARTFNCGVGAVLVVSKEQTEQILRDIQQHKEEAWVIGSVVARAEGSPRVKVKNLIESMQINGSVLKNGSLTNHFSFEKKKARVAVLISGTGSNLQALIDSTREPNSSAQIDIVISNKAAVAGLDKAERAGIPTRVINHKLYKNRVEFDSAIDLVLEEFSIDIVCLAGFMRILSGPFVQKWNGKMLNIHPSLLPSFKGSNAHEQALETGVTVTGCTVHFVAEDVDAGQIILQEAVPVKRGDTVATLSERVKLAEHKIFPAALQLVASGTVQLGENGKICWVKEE

Row | Substance | cross-linked residues
1 | HNRNPDL, O14979 | K302 - K352
2 | HNRNPR, O43390 | K359 - K181
3 | GART, P22102 | K251 - K331
